Compound activity: PubChem BioAssay, several laboratories
An excerpt weighted towards active compounds, which were near 12% of everything screened.
Lmaj promast: Leishmania major promastigote growth inhibition | Leishmania major promastigotes, resazurin fluorescence viability | inhibition, % at 10 µM | hit rate 9% among 200,000 | AID 1063; in the data active = inhibition above about 50%;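 also: promastigotes grown with compound for 44 hours at 28 °C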
CHOP inhibitor: inhibitors of CHOP induction in ER stress response; hit rate 3.8% among 220,000; inhibition, % at 10 µM; CHO-K1 CHOP-promoter luciferase, tunicamycin-induced, 15-18 h; AID 2732;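 active = compounds that reduced the stress-induced luciferase reporter signal by more than about 70% of percent inhibition, limit read from the data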;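 also: 0% = tunicamycin plus vehicle and 100% = wells without tunicamycin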
Arbovirus anti: blocks arbovirus infection; arbovirus infection cell-based antiviral screen; inhibition, % at 10 µM; hit rate 0.37% among 200,000; in the data active = inhibition above about 30%
WT yeast gro inh: growth inhibition of WT yeast, mitochondrial fusion screen; hit rate 2.1% among 190,000; AID 1362; mitochondrial fusion phenotypic screen, WT strain; inhibition, % at 10 µM; in the data active = inhibition above about 58%; tested in S. cerevisiae
Active calls of the source: *; x = no result shown.

SMILES	Lmaj promast	CHOP inhibitor	Arbovirus anti	WT yeast gro inh
Cc1ccc(CSCc2nc3ccccc3[nH]2)cc1	26	-23	36*	67*
Cc1nc2c(sc3nc(N4CCOCC4)c4c(c32)CC(C)(C)OC4)c(-c2ccc(Cl)cc2)c1C(=O)O	x	48	x	x
Cc1cccc(C(=O)NC(NCCc2ccccc2)C(Cl)(Cl)Cl)c1 (configuration not stated)	15	45	-6	59*
Cc1ccccc1S(=O)(=O)c1c(C)cc(C)n(C(C)C)c1=O	89*	39	8	11
O=C(Nc1nnc(-c2ccco2)o1)c1ccc(N2C(=O)CCC2=O)cc1	-5	13	15	-2
COc1ccc(N2CCN(C(=O)C3CCN(S(=O)(=O)c4ccc(F)cc4)CC3)CC2)cc1	-4	4	1	0
CC(=O)Nc1ccc(NC(=S)NC(=O)c2ccc([N+](=O)[O-])cc2)cc1	63*	16	4	-3
O=C(c1ccc2nc(N3CCCCC3)sc2c1)N1CCN(Cc2ccc3c(c2)OCO3)CC1	68*	15	-11	2
Cn1cc(CNCc2cn(C)nc2-c2ccc(C3CCCCC3)cc2)cn1	94*	23	-25	-4
N#Cc1ccc(S(=O)(=O)NC2CCN(Cc3ccccc3)CC2)cc1	x	-7	x	x
O=c1cc(O)c2c(=O)n(Cc3ccccc3)c3ccccc3c2o1	-3	21	6	19
CNCc1ccccc1OCC(=O)Nc1ccccc1	-1	32	2	-10
Cc1ccc(NC(=O)CNC(=O)c2cccs2)cc1S(=O)(=O)Nc1ccc(Cl)cc1	57*	33	-12	-1
O=S(=O)(NCc1cc(-c2ccccc2Cl)no1)c1ccccc1	79*	7	3	18
O=C(Nc1ccc(Br)cc1)c1cccn1-c1ncc(C(F)(F)F)cc1Cl	2	95*	-22	78*
N=C1C2=C3Sc4ccccc4N3CCCC2=NN1c1cccc(S(=O)(=O)O)c1	x	2	x	x
Nc1c(C(=O)OCC2CCCO2)c2nc3ccccc3nc2n1-c1ccc2c(c1)OCCO2 (configuration not stated)	54*	46	-11	-9
O=C(COC(=O)c1ccncc1)c1ccc(Cl)c(Cl)c1	-19	-1	1	-10
Nc1n[nH]c(S(=O)(=O)CCCc2ccccc2)n1	-7	20	11	-1
COc1cc(S(=O)(=O)N(C)C2CCCCC2)c(C)cc1C	10	9	2	59*
CCOc1ccc(N2C(=O)CC(Sc3ncccn3)C2=O)cc1 (configuration not stated)	2	14	5	11
Clc1ccc(OCCn2c(-c3ccco3)nc3ccccc32)cc1	21	19	-24	83*
Cc1ccc(C(=O)c2c(NC(=O)CSc3nnc(N)s3)sc3c2CCCC3)cc1	76*	30	0	5
Cc1cc(C)c2oc(-c3ccc(C)c(NC(=S)NC(=O)c4cccs4)c3)nc2c1	4	-5	-27	37
NC(=S)N1OC[C@@H]2COc3ccc4ccccc4c3[C@@H]21	15	77*	4	42
SMILES	Lmaj promast	CHOP inhibitor	Arbovirus anti	WT yeast gro inh
COc1cc2c(cc1NC(=O)C(C)Sc1ccc(C)cc1)oc1ccccc12 (configuration not stated)	7	-1	-4	13
O=c1[nH]cnc2scc(C3COc4ccccc4O3)c12 (configuration not stated)	-7	41	-2	-26
CC1CCCN(C(=S)Nc2ccc(F)cc2)C1 (configuration not stated)	-1	9	4	9
O=C1CC(c2ccccc2)CC(O)=C1C=NCCN1CCN(Cc2ccccc2)CC1 (configuration not stated)	x	21	x	x
N=C1/C(=C/c2cccn2CCOc2ccccc2)C(=O)N=C2SC=C(c3ccccc3)N12	59*	27	-14	3
COc1ccc(CC(=O)NC(C)c2nnc(SCC(=O)Nc3cc(C)ccc3OC)n2C)cc1 (configuration not stated)	-4	14	4	4
Cc1cc(N2CCN(C(c3ccccc3)c3ccccc3)CC2)n2ncnc2n1	0	19	-3	38
COc1ccc(NC(=O)COC(=O)c2ccc([N+](=O)[O-])o2)cc1Cl	-13	0	13	20
C=CCSc1nnc(NC(=O)c2cccc(S(=O)(=O)N(C)c3ccccc3)c2)s1	63*	11	18	-1
O=C(NC1=NCCS1)C1COc2ccccc2O1 (configuration not stated)	-4	76*	0	8
Cc1cc(C)c2c(NC(=O)CCl)nn(C)c2n1	6	24	22	-9
c1ccc2c3c([nH]c2c1)-c1[nH]ncc1CC3	3	71*	3	12
CCN1CCCC1CNS(=O)(=O)c1ccc(Cl)c(C(F)(F)F)c1 (configuration not stated)	81*	25	9	-7
COc1cc(CNCCCN2CCOCC2)cc(Br)c1OCC(=O)N1CCCCC1	-4	-3	0	1
COC(=O)C1=C(CN2CCc3ccccc32)NC(=O)NC1c1cc(C)ccc1C (configuration not stated)	70*	56	2	11
Cc1cccc(-n2ccnc2SCC(=O)N2CCCc3ccccc32)c1C	60*	27	13	37
O=C(Nc1cccc(F)c1)N1CCN(C/C=C/c2ccccc2)CC1	68*	29	8	3
Cc1c(N=Cc2ccc(Br)s2)cccc1[N+](=O)[O-]	-3	14	1	-15
CCN(CC)CCCNc1nc2cc(OC)c(OC)cc2c2nc(-c3ccccc3)nn12	101*	11	-42	26
Cn1c(=S)oc2ccccc21	x	7	x	x
Clc1ccccc1OCCCCn1ccnc1	100*	8	-9	6
Cc1cccc(OCCCn2c(CO)nc3ccccc32)c1	x	-9	x	x
O=C(Nc1ccccc1)c1ccc(S(=O)(=O)N2CCCCC2)cc1	2	9	2	0
O=C(NNC(=S)NCc1ccc(Cl)cc1)c1ccc2c(c1)OCO2	-3	-5	0	9
Cc1cccc(NS(=O)(=O)c2ccc3nc(-c4ccccc4)[nH]c3c2)c1C	59*	42	4	-12
SMILES	Lmaj promast	CHOP inhibitor	Arbovirus anti	WT yeast gro inh
CC(C)(C)c1ccc(OCCCNC2CCCC2)cc1	99*	23	-11	25
O=C(/C=C/c1ccccc1)NCCSc1ccc(Cl)cc1	-6	77*	8	14
CC(C)CN1C(=O)NC(NS(=O)(=O)c2ccc(N)cc2)(C(F)(F)F)C1=O (configuration not stated)	43	28	-2	-5
COc1cc(S(=O)(=O)n2ccnc2)ccc1Br	-4	-3	-1	1
CCN(c1ccc(C)c(C)c1)S(=O)(=O)c1c(C)[nH]c(=O)[nH]c1=O	-3	3	2	-12
N#Cc1ccc(OCC(=O)N/N=C(\CCC(=O)O)c2cccs2)cc1	-5	5	-2	-7
CCN(CC)S(=O)(=O)c1ccc2c(c1)nc(CCC(=O)Nc1ccc3c(c1)OCO3)n2CC	17	3	-8	6
S=C(NCCNCc1ccccc1)NC1CCCCC1	40	39	-22	62*
Cc1cccc(NC(=O)CSc2nc(N)c(NC(=O)c3cccs3)c(=O)[nH]2)c1C	-8	-23	-1	-8
